ROC1-CUL1 inh: blocks human RBX1-Cullin-1 di-ubiquitin formation | AID 1347404 | P62877+Q13616 | hit rate 0.6% among 140,000 | in vitro K48 di-Ub FRET, acceptor:donor ratio, 45 min | inhibition, % at 10 µM; in the data active = inhibition above about 25%
Target sequence (P62877 whole entry, looked up): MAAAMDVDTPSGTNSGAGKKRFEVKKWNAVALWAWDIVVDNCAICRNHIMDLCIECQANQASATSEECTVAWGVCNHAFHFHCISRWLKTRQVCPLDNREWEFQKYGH
Target sequence (Q13616 whole entry, looked up): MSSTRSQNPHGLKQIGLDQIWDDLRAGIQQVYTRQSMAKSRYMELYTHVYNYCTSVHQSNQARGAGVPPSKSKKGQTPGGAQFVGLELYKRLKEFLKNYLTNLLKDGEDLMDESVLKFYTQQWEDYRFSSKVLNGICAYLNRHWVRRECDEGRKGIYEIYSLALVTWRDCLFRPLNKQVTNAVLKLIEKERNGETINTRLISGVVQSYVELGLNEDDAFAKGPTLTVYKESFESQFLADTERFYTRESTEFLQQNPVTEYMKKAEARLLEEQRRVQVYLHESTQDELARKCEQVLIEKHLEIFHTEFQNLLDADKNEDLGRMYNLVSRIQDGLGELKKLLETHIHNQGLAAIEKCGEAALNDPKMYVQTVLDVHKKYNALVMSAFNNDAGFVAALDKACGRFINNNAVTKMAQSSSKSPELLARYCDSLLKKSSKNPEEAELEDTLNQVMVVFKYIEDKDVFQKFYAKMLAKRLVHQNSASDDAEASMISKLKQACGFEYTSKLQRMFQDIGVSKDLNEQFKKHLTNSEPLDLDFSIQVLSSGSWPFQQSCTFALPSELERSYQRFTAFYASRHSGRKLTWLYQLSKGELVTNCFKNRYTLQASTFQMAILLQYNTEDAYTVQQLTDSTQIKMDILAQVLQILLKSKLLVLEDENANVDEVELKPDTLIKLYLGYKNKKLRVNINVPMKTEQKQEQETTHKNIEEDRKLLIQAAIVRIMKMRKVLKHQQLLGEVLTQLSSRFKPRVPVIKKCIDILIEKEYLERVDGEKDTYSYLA
* = called active by the depositor. Only a selection was taken, and hits are over-represented in it overall.

SMILES	ROC1-CUL1 inh
Cc1ccc(C(=O)Nc2cccc3c2CCCC3)cc1	2
CCOC(=O)c1cn(C2CC2)c2c(F)c(NCCCN(C)C)c(F)cc2c1=O	9
COc1cccc(-c2cn3c(n2)sc2cc(C(=O)NCc4cccs4)ccc23)c1	-7
CCOc1ccc(/C=C2/C(=O)NN(c3ccc(I)cc3)C2=O)cc1	-3
Cc1cc(C)cc(NS(=O)(=O)c2cc3[nH]c(=O)c(=O)[nH]c3cc2C)c1	-8
Cn1nnnc1Sc1ccc([N+](=O)[O-])cc1Cl	-4
CC(/C=C1\SC(=S)N(c2ccc(C(=O)O)cc2)C1=O)=C\c1ccccc1	106*
Cc1cc(=O)[nH]c(SCC(=O)c2ccc(O)c(O)c2)n1	15
O=C1S/C(=C\c2ccccc2)C(=O)N1Cc1ccc(F)cc1	5
COc1cc(/C=C2\C(=O)NN(c3ccccc3)C2=O)cc(Cl)c1OCCCOc1cccc(C)c1	23
CSc1nnc(-c2ccccc2N=CC2C(=O)N(c3ccccc3)N=C2C)c(=O)[nH]1 (stereo not given)	2
Cc1ccc(C(=O)c2coc3ccc(Br)cc3c2=O)cc1	1
CCCn1c(CCC(=O)Nc2ccccc2OC)nc2cccnc21	-7
CCOC(=O)c1cccc(-c2ccc(C(c3c(C)[nH][nH]c3=O)c3c(C)[nH][nH]c3=O)o2)c1	39*
Nc1c(Cl)ncnc1N1CCN(c2ncnc(Cl)c2N)CC1	-6
O=C(O)c1ccc(-c2ccc(/C=C3\SC(=O)N(CC(=O)N4CCOCC4)C3=O)o2)cc1Cl	-1
Cc1ccccc1CCC1CCCN(C(=O)c2ccoc2)C1 (stereo not given)	-1
CN1C2CCC1/C(=C/c1cc(Br)cs1)C(=O)/C2=C\c1cc(Br)cs1	-9
O=C1NC(=S)S/C1=C/c1ccc(N2N=C(c3ccccc3)CC2c2ccccc2)cc1 (stereo not given)	81*
O=C(O)c1cccc2c1-c1ccccc1C2=O	-4
CCOC(=O)C1=C(C)N=c2s/c(=C\c3ccc(O)c(Br)c3)c(=O)n2C1c1ccc(OC)cc1 (stereo not given)	35*
CC1CCC(C(C)C)c2c1c(-c1cccc3ccccc13)nn2C(=O)/C=C/c1ccccc1 (stereo not given)	-1
COc1ccc(-n2c(CSc3nc(C)cc(C)n3)nnc2SCC(=O)Nc2ccccc2)cc1	-3
NC(=O)CCN1CCN(CCOC2Cc3cc(Cl)ccc3Sc3ccccc32)CC1 (stereo not given)	-9
CN(c1ccccc1)c1ccc(/C=C2\C(=O)NN(c3ccccc3)C2=O)cc1	31*
SMILES	ROC1-CUL1 inh
CN1CCC2=NC(=S)C(C#N)=C(c3ccc(F)cc3)C2C1 (stereo not given)	97*
O=C(/C=C/c1ccco1)Nc1cccc(NC(=O)c2ccc(Cl)cc2Cl)c1	0
Cc1ccc(/C=C2/C(=N)N3N=C(c4ccc(C)cc4)SC3=NC2=O)cc1	6
Cc1nc(N2C(=O)C(=O)C(C(=O)c3ccccc3)C2c2ccc(Br)cc2)sc1C (stereo not given)	0
CCOC1(OCC)C(C=Cc2ccc([N+](=O)[O-])cc2)C(C#N)(C#N)C1(OCC)OCC (stereo not given)	5
c1ccc2c(c1)ccc1nsnc12	-2
Cc1cc(OC(C)C(=O)N2CCC(C(N)=O)CC2)cc(C)c1Cl (stereo not given)	4
COC(=O)CN1CCN(Cc2ccc(F)cc2)CC1	-8
O=C1C2C(c3ccc(Br)cc3)OC3(C(=O)c4ccccc4C3=O)C2C(=O)N1c1ccc([N+](=O)[O-])cc1 (stereo not given)	4
Cc1c(Sc2c(C)n(C)n(-c3ccccc3)c2=O)c(=O)n(-c2ccccc2)n1C	2
O=C(CN1CCN(Cc2ccccc2)CC1)N=Nc1c(O)[nH]c2ccccc12	-11
Nc1c(C(=O)Nc2ccc(Cl)c(C(F)(F)F)c2)sc2nc(-c3ccncc3)ccc12	-4
CN(C)c1ccc(/C=C2/OC(=S)NC2=S)cc1	26*
O=C1OC(c2ccccc2)=N/C1=C\c1ccc(-c2ccc(C(=O)O)cc2)o1	13
CC(C)(C)c1cc(=O)n(-c2ccccc2)[nH]1	73*
COc1ccc(/C=C2\C(=O)N(Cc3ccco3)C(=O)N(C(C)C)C2=O)c(OC)c1	101*
CSc1c(C#N)c(N)nc2c(N=Nc3ccc(S(N)(=O)=O)cc3)c(N)nn12	84*
O=C1NC(=S)NC(=O)C1=Cc1ccc(-c2ccccc2Cl)o1	1
c1ccc(-c2cc3ccc4cccc2n43)cc1	-1
CC(C)=CC(=O)/C=C(/C)c1cccs1	-5
CC1=NN(c2ccccc2)C(=O)/C1=C\C1=Nc2ccccc2C1	11
O=c1/c(=C\c2ccc(O)cc2)sc2n1C(c1cccs1)C1=C(N=2)c2ccccc2CC1 (stereo not given)	10
CCn1c(=O)c2cc(C(=O)N(CCN(C)C)Cc3ccccc3)sc2c2ccccc21	-8
O=C1NC(=S)NC(=O)C1=Cc1cc(Cl)ccc1OCc1ccc(C(=O)O)cc1	12
COc1cc(/C=C2\C(=O)NN(c3ccc(C)cc3)C2=O)cc(OC)c1OC	1
SMILES	ROC1-CUL1 inh
Cc1ccc(N2C(=O)/C(=C/c3cn(CC(=O)O)c4ccccc34)C(=O)NC2=S)c(C)c1	54*
CCOc1ccc(N2C(=O)/C(=C/c3cccn3-c3cccc(C(=O)O)c3)C(=O)NC2=S)cc1	19
COc1ccc(NC(=O)c2nc(SCc3ccc(F)cc3)ncc2Cl)cc1	-2
CC1=NN(c2ccccc2)C(=O)/C1=C/c1cccc(OC2CSC2)c1	32*
Cn1nnnc1Sc1ccc([N+](=O)[O-])c(Sc2nnnn2C)n1	32*
CCOC(=O)c1c(-c2ccccc2C(=O)O)c(C(=O)O)n(Cc2ccccc2)c1C	11
O=C1NN=CC(=N/N=C\c2ccc(O)c([N+](=O)[O-])c2)C1Cl (stereo not given)	18
COc1cc(OC)c(C(=O)Nc2ccccc2)cc1OC	-3
CCN(c1ccc(OC)cc1)S(=O)(=O)c1nnc(NC(=O)c2ccccc2C)s1	-8
CC1=Nc2nnnn2C(c2cccnc2)C1C(=O)Nc1ccccc1C (stereo not given)	-1
CCOCC(=O)Nc1nnc(CC)s1	5
Nc1nc2cc3nsnc3cc2s1	0
CCCN1C(=O)/C(=C\c2cccn2-c2cccc(C(F)(F)F)c2)C(=O)N(c2ccccc2)C1=S	5
CCn1c(=O)c2c(nc3oc(C(C)(C)C)cn32)n(C)c1=O	3
COCc1c(Br)c(C)nc(OCC(=O)O)c1C#N	3
CN(C)Cc1ccccc1Cc1cccc(O)c1	-4
O=C1NN(c2ccccc2)C(=O)/C1=C/c1ccccc1OCc1ccc(Cl)c(Cl)c1	17
COc1ccc(N=C2CNC(=O)C2)cc1	-7
Cc1ccc2c(CNCC(C)c3ccccc3)c(C(=O)O)n(Cc3ccccc3C)c2c1 (stereo not given)	-9
C=CCN1C(=O)S/C(=C\c2ccc(-c3ccc(Br)cc3)o2)C1=O	-7
Cc1c(C(=O)O)ccc2c1N[C@@H](c1ccc(F)cc1)[C@H]1CC=C[C@@H]21	76*
COc1ccc(CC(=O)Nc2ccc(S(=O)(=O)Nc3cc(OC)nc(OC)n3)cc2)cc1	35*
O=C1C(=O)N(c2nnc(SCc3ccccc3F)s2)C(c2ccc(Cl)cc2)C1C(=O)c1cc2ccccc2o1 (stereo not given)	-2
O=C1C(=O)N(c2nccs2)C(c2ccc(Cl)cc2)C1C(=O)c1ccccc1 (stereo not given)	64*
CCn1nc(C)c(CNC2CCN(c3ccc(C(=O)NCCN4CCOCC4)cc3)CC2)c1C	-4
SMILES	ROC1-CUL1 inh
NC(=O)c1ccccc1OCCOc1ccccc1	18
COC(=O)CN1C(=O)S/C(=C/c2ccc(-c3cccc(C(=O)O)c3C)o2)C1=O	7
CCOC(=O)c1c(C)n(-c2ccccc2)c(C)nc1=S	11
CSc1nc2[nH]ncc2c(=O)n1-c1ccccc1	4
COCCNS(=O)(=O)c1ccc(F)c(OC)c1	-7
CCOC(=O)NC1(C(Cl)(Cl)Cl)Oc2ccc(Cl)cc2O1 (stereo not given)	2

Source: PubChem BioAssay (Pan Lab, Icahn School of Medicine at Mount Sinai)
